Assay outcomes from PubChem BioAssay.
PLK1 PBD inh: qHTS for Inhibitors of PLK1-PDB (polo-like kinase 1 - polo-box domain): Primary Screen | hit rate 2.8% among 360,000 | Plk1 PBD binding of FITC phosphopeptide, fluorescence polarization | Serine/threonine-protein kinase PLK1 (Homo sapiens), P53350 | Potency, µM, without a hit: max response, negative = inhibition, most hits filed as inhibitors | AID 720504, 2013; further: potency means the concentration at half of the fitted maximal effect; series mostly up to about 57 µM; nearly all actives have a fitted effect of over 65% in size
Target sequence (P53350 whole entry, looked up, the tested form may be a part): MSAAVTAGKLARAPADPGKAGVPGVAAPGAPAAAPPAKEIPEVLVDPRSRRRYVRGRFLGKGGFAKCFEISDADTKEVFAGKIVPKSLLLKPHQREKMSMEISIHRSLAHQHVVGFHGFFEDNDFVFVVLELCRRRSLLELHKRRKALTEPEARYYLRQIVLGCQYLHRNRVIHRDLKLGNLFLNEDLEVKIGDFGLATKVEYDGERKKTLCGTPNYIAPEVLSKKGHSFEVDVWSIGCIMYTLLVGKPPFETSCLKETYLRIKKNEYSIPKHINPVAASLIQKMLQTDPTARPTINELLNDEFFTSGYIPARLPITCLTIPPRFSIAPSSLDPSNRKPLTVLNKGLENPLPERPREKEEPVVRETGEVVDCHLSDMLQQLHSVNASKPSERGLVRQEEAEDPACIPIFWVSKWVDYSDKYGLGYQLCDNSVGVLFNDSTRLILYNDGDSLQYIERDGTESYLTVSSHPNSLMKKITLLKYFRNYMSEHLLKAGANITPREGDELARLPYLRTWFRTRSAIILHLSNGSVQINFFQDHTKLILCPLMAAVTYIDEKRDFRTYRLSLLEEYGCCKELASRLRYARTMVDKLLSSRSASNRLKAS
USP2a inh: qHTS Assay for Inhibitors of Ubiquitin-specific Protease USP2a Using CHOP2 as the Reporter | USP2 core, Ub-CHOP2 coupled fluorogenic reporter, 485/531 | Potency, µM (titrated, usually from 38.3 µM), inactives show at the highest dose activity change, negative = inhibition, actives largely listed as inhibitors | hit rate 0.01% among 330,000 | AID 463254, 2010;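 further: potency means the concentration at half of the fitted maximal effect; plate controls were DMSO wells for no effect and full inhibition by NEM control for full effect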
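Deubiquitinase activity read as fluorescence (485/531 nm) after Ub-CHOP2 cleavage activates the enterokinase reporter on its substrate; USP2 core 10nM, Ub-CHOP2 and substrate 25nM each, 30min compound preincubation then 60min RT; data normalized to NEM, curves fitted.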
USP1 inh: Inhibitors of USP1/UAF1: Primary Screen; Ubiquitin carboxyl-terminal hydrolase 1 (Homo sapiens), O94782; recombinant USP1/UAF1, Ub-Rhodamine cleavage fluorescence; Potency, µM (top dose mostly 57.1 µM), for inactives: at the top dose activity change, negative = inhibition, actives largely listed as inhibitors; hit rate 0.23% among 390,000; AID 743255, 2014; further: potency means the concentration at half of the fitted maximal effect; nearly all actives have a fitted effect of over 60% in size
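Step one: compound is pinned into 1nM USP1/UAF1 in HEPES pH 7.8 buffer with TCEP. Step two: 15 min room-temperature incubation. Step three: Ub-Rho (150nM final) starts cleavage, tracked by fluorescence over six one-minute reads.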
GALK inhibitor: qHTS Assay for Inhibitors of Human Galactokinase (GALK) | Purified GALK, Kinase-Glo residual ATP luminescence | Potency, µM (series often up to 57.5 µM), inactives show at the top dose activity change, negative = inhibition, most hits filed as inhibitors | hit rate 0.007% among 270,000 | AID 1868, 2009; further: potency means the concentration at half of the fitted maximal effect
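Quantitative HTS: GALK 5 nM, ATP 35 uM, galactose 100 uM, 1 h room temperature, then luciferase-based ATP detection.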
FBPA coupling cs: qHTS Assay for Inhibitors of Fructose-1,6-bisphosphate Aldolase from Giardia Lamblia: Coupling assay counterscreen; coupling enzyme system counterscreen, AmpLite Red fluorescence; activity change, negative = inhibition, % at 58.2 µM, hits read low; hit rate 0.67% among 290,000; in the data active means activity change below about -30%
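Final compound at 57.5 uM, incubated 10 min at RT with coupling enzyme reagent (glyceraldehyde-3-phosphate), then 20 min with substrate and AmpLite Red detection. Fluorescence read at 525/598 nm; tests interference with the coupling assay, not aldolase inhibition.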
VDR inhibitor: Inhibitors of the vitamin D receptor (VDR): qHTS. Vitamin D3 receptor (Homo sapiens), P11473. VDR-SRC2-3 peptide fluorescence polarization, 2 h. hit rate 0.93% among 400,000. AID 504847, 2011. Potency, µM, inactives show max response, negative = inhibition, hits mostly inhibitors; further: potency means the concentration at half of the fitted maximal effect
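Inhibition of the VDR/SRC2-3 peptide interaction is quantified by fluorescence polarization. Compounds (23 nl, pintool) incubate with the reagents for 2 hours at ambient room temperature.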
* = called active by the depositor; u = inconclusive; x = not tested or not shown. An excerpt weighted towards active compounds, which were near 3.2% of everything screened. Unless noted, the call rests on the fitted dose curve; in most records, active means well fitted curve in the direction sought with a large enough effect; inconclusive means small, poorly fitted or top-dose-only effect, or another doubt; inactive means no such curve, though single readings can be large; an effect the other way counts as inactive or inconclusive. Unless noted, on the % scale 0 is the no-effect control and ±100 the full control effect.

SMILES | PLK1 PBD inh | USP2a inh | USP1 inh | GALK inhibitor | FBPA coupling cs | VDR inhibitor
Cc1c(Cl)c([N+](=O)[O-])nn1CCCC(=O)Nc1sc2c(c1C#N)CCC2 | 30µM* | 3% | u | 1% | -1 | u
Cc1ccc(C(=O)Oc2oc(-c3ccccc3)nc2C=Nc2ccc(N(C)C)cc2)cc1 | 72% | 28% | -1% | -1% | -5 | -21%
Cc1ccc(S(=O)(=O)C(CNC(=O)C(=O)NCCc2ccccc2)c2ccco2)cc1 (centres undefined) | x | x | u | x | x | -12%
COc1cc(CN2CCNC(=O)C2CC(=O)N(C)Cc2cccnc2)cc(OC)c1 (centres undefined) | 15µM* | 1% | -14% | 4% | 0 | -24%
COc1ccc2c(ccc[n+]2[O-])c1 | -4% | x | u | x | x | -7%
CCn1c(=O)n(CC)c2cc(N3CCCC3)c(NC(=O)c3ccccc3F)cc21 | 24µM* | -5% | -24% | -3% | -5 | -22%
CC1CCN(C(c2ccc(N(C)C)cc2)c2nnnn2C(C)(C)C)CC1 (centres undefined) | -3% | -1% | -10% | 0% | 1 | 50µM*
COc1ccc(CCNc2ncnc3c2c(C)c(C)n3CCO)cc1OC | 27µM* | -1% | -18% | 2% | -1 | u
COc1cc2cc(CN(Cc3nnnn3Cc3ccco3)C3CCCCC3)c(=O)[nH]c2cc1OC | u | -11% | -24% | 1% | -33* | -1%
COc1ccc(CNC(=O)CCS(=O)(=O)Cc2ccc(C)cc2)c(OC)c1 | 4% | -1% | 0% | -3% | 6 | -1%
Cc1cc(C)cc(OC2CCCCC2NS(=O)(=O)c2ccccc2)c1 (centres undefined) | -6% | 2% | -23% | 0% | 0 | 11%
COc1ccccc1NC(=O)c1cc(Br)ccc1Cl | -6% | -4% | -12% | -1% | 1 | 14%
COc1ccccc1CC1(C)NC(=O)N(CC(=O)N2CC(C)OC(C)C2)C1=O (centres undefined) | -12% | 2% | -5% | 4% | 3 | 0%
C/C(=N/NS(=O)(=O)c1ccc(C)c(C)c1)c1ccncc1 | -18% | 3% | -22% | 0% | x | -7%
N#Cc1ncc(Cc2ccccc2)nc1C#N | -7% | -2% | -21% | 3% | -2 | 79µM*
NS(=O)(=O)c1ccc(NC(=O)c2c(Cl)cccc2Cl)cc1 | 21µM* | 1% | -2% | 4% | -9 | -9%
CCN(C(=O)COC(=O)c1cc([N+](=O)[O-])ccc1N1CCCCC1)C1CCS(=O)(=O)C1 (centres undefined) | -14% | 2% | 1% | -1% | 2 | -2%
CCOC(=O)COc1ccc2c(C#N)c3ccccn3c2c1 | -4% | -3% | -10% | -1% | -60* | 3%
COc1cc(/C=C/C(=O)Nc2cc(C(F)(F)F)ccc2Cl)cc(OC)c1OC | 27µM* | 1% | -21% | -2% | -1 | -4%
CCCOc1ccc(C(=O)N2CCN(c3ccc(NC(=O)CC)cc3Cl)CC2)cc1 | -4% | -13% | -19% | -3% | 1 | 0%
CCOC(=O)CNC(=O)/C=C/c1ccc2c(c1)OCO2 | -10% | 11% | -19% | 1% | 2 | 4%
